A selection: hits, their analogues and other compounds. The true share with any hit is near 19%.
KB-3-1 tox: KB-3-1 parental cell cytotoxicity. Potency, µM (titrated, usually from 46.1 µM), actives largely listed as cytotoxic. KB-3-1 viability, CellTiter-Glo ATP luminescence, 72 h. 400,000 tested, 1.4% active; further: nearly all actives have a fitted effect of over 60% in size
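Parental KB-3-1 viability, qHTS format: 72 h compound exposure, 37 °C; CellTiter-Glo; media-only wells and DMSO plates as controls; concentration-effect fits on corrected data.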
KB-V1 cytotox: KB-V1 MDR subline cytotoxicity; KB-V1 MDR cells viability, CellTiter-Glo, 72 h; Potency, µM (doses to about 46.1 µM), usual class: cytotoxic; 400,000 tested, 3.4% active; AID 1347076; further: nearly all actives have a fitted effect of over 60% in size
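KB-V1 cells (P-gp-expressing MDR subline of KB-3-1) in phenol-red-free DMEM with 10% FBS were exposed to library compounds over a concentration series for 72 h at 37 degrees C. Viability read by CellTiter-Glo luminescence; concentration-effect curves fitted after normalization.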
TDP1 cell noCPT: qHTS for Inhibitors of human tyrosyl-DNA phosphodiesterase 1 (TDP1): qHTS in cells in absence of CPT. DT40 Tdp1-/- hTDP1 cells, no CPT, ATP luminescence, 48 h. Potency, µM (series often up to 46.2 µM), for the others: top-dose activity change, negative = growth inhibition, usual class: inhibitors. 420,000 tested, 15% active. AID 686978, 2013; further: nearly all actives have a fitted effect of over 55% in size
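DT40 Tdp1-/-;hTDP1 cells, no CPT (DMSO vehicle only), 400 cells/well; compounds pin-transferred; ≥48 hr, 37 °C; CellTiter-Glo 30 min RT dark, luminescence read.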
HT1080NT lethal: kills 2HG-producing HT-1080-NT fibrosarcoma cells; HT-1080-NT fibrosarcoma viability, CellTiter-Glo ATP luminescence, 48 h; Potency, µM (doses to about 46.1 µM), for the others: at the top dose activity, negative = less viability, actives largely listed as cytotoxic; 360,000 tested, 1.6% active; AID 686970;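 further: NT is the 2HG producing partner of a matched IDH1 knockdown line; 0% = DMSO-treated cells and -100% = media-only wells without cells; nearly all actives have a fitted effect of over 55% in size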
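A 48-hour cytotoxicity screen used HT-1080-NT cells plated 2 hours before compound delivery. ATP-based CellTiter-Glo luminescence measured viability, normalized to DMSO and no-cell controls.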
TDP1 cell CPT: growth inhibition of DT40 Tdp1-/-;hTDP1 cells with camptothecin (screen for TDP1 inhibitors) | 420,000 tested, 12% active | Potency, µM (titrated, usually from 46.2 µM), inactives show at the highest dose activity change, negative = growth inhibition, usual class: inhibitors | chicken DT40 Tdp1-/-;hTDP1 cells + 20 nM CPT, ATP luminescence, 48 h; further: nearly all actives have a fitted effect of over 55% in size
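Cell growth measured by CellTiter-Glo luminescence after a minimum 48 h, 37 C compound exposure with 20 nM CPT in Tdp1-knockout DT40 cells stably expressing hTDP1, seeded 400/well; qHTS titration format.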
HT1080 IDH1KD tx: toxicity to HT-1080 IDH1 knockdown cells (counter line); HT-1080 IDH1 knockdown viability, ATP luminescence, 48 h; AID 686971; Potency, µM (titrated, usually from 46.1 µM), without a hit: at the top dose activity, negative = toxicity, hits mostly cytotoxic; 360,000 tested, 2% active;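 further: 0% = DMSO wells and -100% = cell-free medium wells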
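HT-1080-IDH1KD cells (IDH1 knocked down), 750/well in RPMI with 5% FBS, treated with compound 48 h at 37 degrees C. Viability by CellTiter-Glo luminescence, normalised to DMSO and no-cell wells; concentration-response curves classed.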
Numbers without * were called inactive; i = inactive; ? = inconclusive; . = no result given; ! = repeats disagree; [ ] = another dose, or the depositor's remark. The call rests on the fitted dose curve; in most records, active means well fitted curve in the direction sought with a large enough effect; inconclusive means small, poorly fitted or top-dose-only effect, or another doubt; inactive means no such curve, though single readings can be large; an effect the other way counts as inactive or inconclusive. Unless noted, on the % scale 0 is the no-effect control and ±100 the full control effect; potency means the concentration at half of the fitted maximal effect.

SMILES	KB-3-1 tox	KB-V1 cytotox	TDP1 cell noCPT	HT1080NT lethal	TDP1 cell CPT	HT1080 IDH1KD tx
COC(=O)C1=C(c2ccc3ccccc3c2)C[C@@H]2CC[C@H]1N2C(=O)NCc1ccc(C(F)(F)F)cc1	?	?	?	-16.5%	?	?
COc1ccc(CN2C(=O)NC(=O)/C(=C\c3cc(OC)c(OC)c(OC)c3)C2=O)cc1	i	i	?	0.8%	18.4µM*	-6.1%
CN(CCc1ccccc1)Cc1c[nH]c2ccccc12	?	?	1.46µM*	-19.7%	0.82µM*	-10.0%
Cc1ccccc1-n1c(O)c(C(c2ccncc2)c2c(O)n(-c3ccccc3C)c(=O)[nH]c2=O)c(=O)[nH]c1=O	i	i	?	17.3%	2.5%	7.5%
O=C(O)C1C2c3ccccc3C(O)C1(C(=O)O)c1ccccc12 (stereo unspecified)	i	i	-16.5%	0.9%	-10.8%	-0.4%
COc1ccc(CNc2oc(-c3cccc4ccccc34)nc2P(=O)(OC)OC)cc1	i	i	?	-5.9%	?	-2.9%
Cc1ccc2c(c1)C1CN(C)CCC1N2C(=O)c1ccccc1NS(=O)(=O)c1cccc(C(F)(F)F)c1 (stereo unspecified)	i	i	13µM*	-28.1%	?	?
C/C(=N\OC(=O)NC(C)C)c1sc(-c2ccccc2)nc1C	i	i	?	-4.1%	?	-9.9%
N#CC1c2ccccc2-n2nncc2CN1S(=O)(=O)c1cc(Cl)cc(Cl)c1 (stereo unspecified)	i	i	0.2%	9.4%	-13.1%	5.4%
Cc1cccc(NC(=S)N/N=C/c2ccc([N+](=O)[O-])s2)c1	?	i	7.94µM*	17.8µM*	12.6µM*	?
O=C(O)Cc1cccnc1C(=O)O	.	.	-9.1%	.	1.2%	.
CC1=C(N2CC2)C(=O)C(CO)=C(N2CC2)C1=O	0.461µM*	0.259µM*	0.0291µM*	?	0.0259µM*	0.0058µM*
Cc1ccc(NC(=S)NCC2CCCO2)cc1 (stereo unspecified)	i	i	?	-4.4%	-3.2%	-0.4%
COc1ccc(-c2cc(=NCCC(=O)O)c3cc(C)ccc3o2)cc1	i	i	-27.5%	14.9%	-2.5%	-8.4%
COc1ccccc1N1CCN(S(=O)(=O)CCNC(=O)CCCc2ccccc2)CC1	i	?	20.6µM*	-9.8%	?	-0.6%
C[C@H]1CN([C@@H](C)CO)C(=O)c2cc(NC(=O)Nc3cccc4ccccc34)ccc2O[C@@H]1CN(C)Cc1ccc(-c2ccccc2)cc1	i	?	16.4µM*	-29.8%	23.1µM*	-1.1%
CC(C(=O)OC1CC2CCC(C1)N2C)c1ccc(Br)cc1 (stereo unspecified)	.	.	16.4µM*	.	20.6µM*	.
COc1ccc(-c2ccc3c(c2)CNCc2cnnn2-3)cc1	i	i	-23.6%	?	-19.9%	7.5%
O=C(CN1C(=O)c2ccccc2C1=O)N1CCN(c2nnc(-c3ccccc3)c3ccccc23)CC1	?	?	?	-4.3%	-18.5%	-7.9%
COc1ccc(C(=O)C2CCCN(Cc3cnc(C)s3)C2)c(OC)c1 (stereo unspecified)	?	?	8.2µM*	-9.1%	16.4µM*	?
COc1ccc2c3c1OC1C(=O)CC[C@@]4(O)[C@@H](C2)N(CC2CC2)CC[C@]314 (stereo partly specified)	i	i	-19.1%	2.1%	5.5%	-1.9%
COCCCNC(=S)NCCCNc1nc2cc(C)cc(C)c2cc1C#N	i	i	?	-25.4%	?	-16.0%
Cc1ccc2c(c1)C1CN(C)CCC1N2C(=O)Nc1cccc(Cl)c1 (stereo unspecified)	?	?	23.1µM*	-21.2%[9.24 µM]	?	-15.5%
Cc1nc(C)n(CC(O)COc2ccc3cc(Br)ccc3c2)n1 (stereo unspecified)	i	i	?	-5.9%	?	?
Cc1cccc(NC(N)=S)c1	i	i	-17.7%	-12.5%	-22.9%	-3.7%
SMILES	KB-3-1 tox	KB-V1 cytotox	TDP1 cell noCPT	HT1080NT lethal	TDP1 cell CPT	HT1080 IDH1KD tx
O=C(c1ccc2c(c1)N(Cc1c(F)cccc1Cl)C(=O)c1ccccc1S2)N1CCC2(CC1)OCCO2	i	i	23.1µM*	.	?	.
O=c1c2ccccc2nc(/C=C/c2cccc3ccccc23)n1-c1ccccc1Cl	?	?	10.3µM*	.	11.6µM*	.
CC(=O)O[C@H]1CC[C@@]2(C)[C@H](C1)C(=O)C[C@H]1[C@@H]3CC[C@@H]4[C@@H](CN5C[C@@H](C)CC[C@H]5[C@@]4(C)O)[C@@H]3C[C@@H]12	i	i	?	14.3%	-25.7%	0.0%
CCSc1cc(C2C(C#N)=C(N)Oc3n[nH]c(C)c32)c(C)o1 (stereo unspecified)	?	?	16.4µM*	?	?	?
COC(=O)C1=C(c2cccc(OC)c2OC)C[C@@H]2CC[C@H]1N2C(=O)NCc1ccco1	i	i	-4.5%	0.0%	-1.8%	-1.9%
CC1CN(c2ccccn2)C(C)CN1C(=O)C(O)(c1ccccc1)c1ccccc1 (stereo unspecified)	i	i	23.1µM*	-18.4%	29.1µM*	-10.6%
Cc1cccc(NC(=O)C2CCCN(S(=O)(=O)c3ccc4c(c3)oc(=O)n4C)C2)c1 (stereo unspecified)	i	i	?	16.4%	?	-14.5%
O=C(CSc1ncnc2c1nnn2-c1ccc(F)cc1)NCC1CCCO1 (stereo unspecified)	i	i	20.6µM*	-15.5%	14.6µM*	-7.8%
COc1ccccc1C1SCC(=O)Nc2c1c(C)nn2-c1cccc(C)c1 (stereo unspecified)	i	i	?	.	?	.
Nc1nc(N)c2cnnn2n1	i	i	-0.8%	4.4%	8.2%	12.5%
CN1C(=O)c2ccccc2Sc2ccc(C(=O)N3CCC4(CC3)OCCO4)cc21	?	i	-3.1%	24.1%	-22.0%	9.4%
O=c1c2ccccc2nc(CSc2ncnc3nc[nH]c23)n1-c1ccc(Cl)c(Cl)c1	i	i	10µM*	-1.0%	7.08µM*	3.2%
CN1CCN(C(=O)COc2ccc(S(=O)(=O)NC3CCCCC3)cc2Cl)CC1	i	i	4.5%	0.0%	13.0%	8.9%
CCc1ccccc1NC(=O)C(CC)Oc1ccccc1-c1nnc(-c2ccccc2)o1 (stereo unspecified)	14.6µM*	?	5.17µM*	.	5.8µM*	.
CCn1c(P(C)(=O)O)nc2ccccc21	i	i	-20.4%	9.0%	-7.2%	6.5%
N#CC1=C(N)Oc2c(c(=O)sc3ccccc23)C1c1cccnc1 (stereo unspecified)	?	i	8.2µM*	3.26µM*	8.2µM*	4.61µM*
CN1C2CNC(=O)CC1C1CCC2C1 (stereo unspecified)	i	i	0.1%	2.1%	-3.5%	0.2%
